Unmarked numbers belong to inactive results.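 How the source made its calls, unless noted: active means cell viability at or below a set limit in both duplicate runs, the limit being the all-compound median minus 4 SD (cut at about 23% in these data, passing the limit was not always enough); inconclusive means no clear call, values can overlap the other calls; inactive means the rest.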 Records with an inconclusive call do not appear.
assay: viability gain of MRP-1-high H69AR cells under doxorubicin, pilot screen, MRP-1 activator project, CellTiter-Glo, duplicate (AID 807;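 active means viability increase at or above a cutoff of the median across tested compounds plus 3 SD, cut at about 8.5% in these data, passing the limit was not always enough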;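 further: compound pretreatment 18-22 h then 72 h combined with doxorubicin; 0% = doxorubicin alone and 100% = vehicle without doxorubicin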); conditions: H69AR viability with doxorubicin, CellTiter-Glo luminescence; at 10 µM; stronger effect = higher value

Compared with `Cc1oc2cc(O)ccc2c(=O)c1N1C(=O)c2ccccc2C1=O`, `COc1ccccc1N1CCN(C(=O)c2cc3cc(Br)ccc3oc2=O)CC1` is lower in viability increase: 1.85% for the first, -0.94% for the second.

Going from `Cc1ccc(C2CC(c3ccc(F)cc3)Nc3nc(N)nn32)cc1` (stereo not drawn) to `CC1=C(C(N)=O)C(c2ccccn2)n2nc(SCc3ccccc3Cl)nc2N1` (stereo not drawn), the viability increase rises from -3.44% to -1.33%.

First: CCOC(=O)c1c(C)n(C)c2cc(Br)c(C(=O)OC)cc12
Second: COc1cc(C2NC(=O)NC(C)=C2C(=O)OC2CCCCC2)cc(Br)c1O (stereo not drawn)
The viability increase of the first is lower: -3.53% for the first, 0.18% for the second.

First: COc1ccc(N(CC(=O)NCc2ccco2)S(=O)(=O)c2c(C)nn(C)c2C)cc1
Second: Cc1cc(OCC(=O)Nc2cc(-c3nn4c(C)nnc4s3)ccc2C)ccc1Cl
The viability increase of the first is lower: -4.02% for the first, -0.6% for the second.

Going from `CC1CCC(NC(=O)CC2Oc3ccccc3NC2=O)CC1` (stereo not drawn) to `O=C(NC1CCCCCC1)C1CCN(S(=O)(=O)c2cccc3cccnc23)CC1`, the viability increase rises from -0.98% to 2.08%.

Going from `CCOc1ccc2[nH]c(C)c(CN3CCOCC3)c(=O)c2c1` to `COc1ccc(OC)c(CN2CCN(c3ccccc3OC)CC2)c1`, the viability increase rises from -1.13% to -0.4%.

Going from `COc1ccc(OC)c(CCNC(=O)C2CCN(c3nnc(-n4cccc4)s3)CC2)c1` to `COc1ccc(N2CSC3=C(C#N)C(c4cccc(OC)c4OC)CC(=O)N3C2)cc1` (stereo not drawn), the viability increase rises from -4.48% to -4.01%.

First: CN1C(=O)C(O)(CC(=O)c2cccnc2)c2ccccc21 (stereo not drawn)
Second: Cc1ccccc1-n1c(Cn2c(=O)sc3ccccc32)nnc1SCC(=O)Nc1nccs1
The viability increase of the first is higher: -4.86% for the first, -5.13% for the second.

Going from `COc1ccc(C2C(C(=O)NCC3CCCO3)c3cc(OC)c(OC)cc3C(=O)N2C)cc1OC` (stereo not drawn) to `CC1CCCN(C(=O)c2ccc3c(c2)C(=O)N(CCC2=CCCCC2)C3=O)C1` (stereo not drawn), the viability increase rises from -1.75% to -0.25%.

Compared with `CN=C1SC(CC(=O)Nc2ccccc2F)C(=O)N1C` (stereo not drawn), `CCSc1nnc(NC(=O)CSc2nc3c(c(=O)n2CCOC)SC(C)C3)s1` (stereo not drawn) is lower in viability increase: -0.48% for the first, -2.95% for the second.

First: CCCc1cc(=O)oc2cc3occ(C)c3cc12
Second: COC(=O)C1C2C=CC3(CN(C(C)C)C(=O)C13)O2 (stereo not drawn)
The viability increase of the first is lower: -2.52% for the first, -1.07% for the second.

Work on `CC(C)(C)OC(=O)N1CCC(C(N)=O)CC1` yielded a viability increase of -0.33%.

assay: growth suppression of beta-catenin knockout HCT116, pilot screen, human colon tumor cells (AID 823); conditions: CellTiter-Glo, 60 h, at 10 µM, stronger effect = lower value;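 further: 0% = wells killed by 20 µM Hyamine and 100% = untreated DMSO cell wells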

Going from `COc1ccc(-c2noc(-c3ccccc3F)n2)cc1` to `COc1ccc(-n2nc3c(c2NC(=O)c2ccc(Br)cc2)CS(=O)C3)cc1` (stereo not drawn), the viability falls from 86.6% to 85.3%.

Compared with `CCOC(=O)N1CCN(C(=O)C(C)(C)Oc2ccc(Cl)cc2)CC1`, `CC(C)(C)OC(=O)N1CCC(C(N)=O)CC1` is higher in viability: 93% for the first, 103% for the second.

First: CCOc1ccc(C2CC(c3ccc(CC)cc3)Nc3nc(N)nn32)cc1 (stereo not drawn)
Second: Cc1ccc(C2CC(c3ccc(F)cc3)Nc3nc(N)nn32)cc1 (stereo not drawn)
The viability of the first is lower: 97.5% for the first, 99.8% for the second.

Going from `O=C(Cn1cc2c(n1)CCCCC2)NCc1ccccn1` to `CC1CCCCN1c1nnc(NC(=O)Cn2c(=O)oc3ccccc32)s1` (stereo not drawn), the viability rises from 95.6% to 110%.

Compared with `O=C(Nc1ccc(Cl)cn1)c1cccc(F)c1`, `CN1C(=O)C(O)(CC(=O)c2cccnc2)c2ccccc21` (stereo not drawn) is higher in viability: 37% for the first, 83% for the second.

First: CCCn1c(C(O)c2ccc3c(c2)OCO3)nc2ccccc21 (stereo not drawn)
Second: COc1ccccc1N1CCN(C(=O)c2cc3cc(Br)ccc3oc2=O)CC1
The viability of the first is lower: 100% for the first, 110% for the second.

First: Cc1ncc(CO)c2cc(S(=O)(=O)c3ccc(F)cc3)c(=O)oc12
Second: Cc1oc2cc(O)ccc2c(=O)c1N1C(=O)c2ccccc2C1=O
The viability of the first is higher: 104% for the first, 98.2% for the second.

Going from `COc1ccc(C/C(N)=N/n2cnnc2)cc1` to `COc1ccc(N(CC(=O)NCc2ccco2)S(=O)(=O)c2c(C)nn(C)c2C)cc1`, the viability falls from 100% to 89.8%.

Compared with `Cc1cc(C)cc(N(CC(=O)N2CCN(Cc3ccccc3)CC2)S(=O)(=O)c2c(C)noc2C)c1`, `O=C(c1ccc(CN2CCOCC2)cc1)N1CCN(Cc2ccccc2)CC1` is lower in viability: 101% for the first, 97.5% for the second.

First: COc1ccccc1NC(=O)Cn1cnc2c(oc3ccccc32)c1=O
Second: Cc1ccccc1-n1c(Cn2c(=O)sc3ccccc32)nnc1SCC(=O)Nc1nccs1
The viability of the first is higher: 107% for the first, 75.2% for the second.

Going from `O=C1CCCC2=C1C1(O)C(=O)c3ccccc3C1(O)O2` (stereo not drawn) to `CC1CCC(NC(=O)CC2Oc3ccccc3NC2=O)CC1` (stereo not drawn), the viability rises from 89.4% to 98.8%.

First: Cc1cc(C)c(NC(=O)C(C)(C)C)c(Cl)c1
Second: Cc1cc(OCC(=O)Nc2cc(-c3nn4c(C)nnc4s3)ccc2C)ccc1Cl
The viability of the first is lower: 89.8% for the first, 95.6% for the second.

Going from `Cc1c(NC(=O)Oc2ccccc2)sc(=S)n1C` to `CN=C1SC(CC(=O)Nc2ccccc2F)C(=O)N1C` (stereo not drawn), the viability rises from 102% to 112%.

Going from `Cc1cccc(N(C)c2cc(C)nc3ncnn23)c1` to `CC1=C(C(N)=O)C(c2ccccn2)n2nc(SCc3ccccc3Cl)nc2N1` (stereo not drawn), the viability falls from 97.3% to 90.5%.

First: CCOC(=O)c1c(C)n(C)c2cc(Br)c(C(=O)OC)cc12
Second: COc1cc(C2NC(=O)NC(C)=C2C(=O)OC2CCCCC2)cc(Br)c1O (stereo not drawn)
The viability of the first is higher: 97% for the first, 82.1% for the second.

First: O=C(NC1CCCCCC1)C1CCN(S(=O)(=O)c2cccc3cccnc23)CC1
Second: CC1CCCN(C(=O)c2ccc3c(c2)C(=O)N(CCC2=CCCCC2)C3=O)C1 (stereo not drawn)
The viability of the first is higher: 99.5% for the first, 87.5% for the second.

Compared with `CCOc1ccc2[nH]c(C)c(CN3CCOCC3)c(=O)c2c1`, `COc1ccc(OC)c(CN2CCN(c3ccccc3OC)CC2)c1` is lower in viability: 96.5% for the first, 61.2% for the second.

Compared with `COc1ccc(OC)c(CCNC(=O)C2CCN(c3nnc(-n4cccc4)s3)CC2)c1`, `COc1ccc(N2CSC3=C(C#N)C(c4cccc(OC)c4OC)CC(=O)N3C2)cc1` (stereo not drawn) is higher in viability: 85.2% for the first, 95.6% for the second.

Compared with `COc1ccc(C2C(C(=O)NCC3CCCO3)c3cc(OC)c(OC)cc3C(=O)N2C)cc1OC` (stereo not drawn), `CCCc1cc(=O)oc2cc3occ(C)c3cc12` is higher in viability: 92.4% for the first, 93.6% for the second.

Going from `CCSc1nnc(NC(=O)CSc2nc3c(c(=O)n2CCOC)SC(C)C3)s1` (stereo not drawn) to `COC(=O)C1C2C=CC3(CN(C(C)C)C(=O)C13)O2` (stereo not drawn), the viability rises from 94.1% to 106%.
